Bioassay records from PubChem BioAssay.
Sampled rows, rich in hits. Any-hit rate of the full collection: about 3.4%.
HTT aggregate: inhibitors of mutant huntingtin aggregate formation in PC12 cells; PC12 HttQ103-GFP aggregates, Acumen cytometry, 40 h; hit rate 1.1% among 220,000; Potency, µM (highest dose often 46.1 µM), for the others: at the highest dose activity change, negative = inhibition, actives largely listed as inhibitors; also: potency is read from the fitted curve at half-maximal effect; % is scaled to controls: 0 for no effect and ±100 for the full control effect; nearly all actives have a fitted effect of over 60% in size
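Read-out: GFP aggregate count by laser scanning cytometer (488 nm excitation, 500-530 nm emission, 1–25 µm objects >6 SD above background). Cells: PC12, inducible HTTex1-Q103-GFP, 100 nM tebufenozide; compounds titrated.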
IMPase Li inh: IMPase inhibition in cells with lithium potentiation; CHO-M1 cells, IP1 TR-FRET (IP-One), carbachol + lithium; Potency, µM (highest dose often 59.4 µM), without a hit: top-dose activity, negative = IMPase inhibition, usual class: inhibitors; hit rate 0.35% among 210,000; AID 1457;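 also: IP1 builds up when IMPase is blocked and the TR-FRET signal falls; potency is read from the fitted curve at half-maximal effect; plate controls were basal vehicle for no effect and high inhibitor control for full effect; nearly all actives have a fitted effect of over 50% in size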
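IP1 accumulation measured by competitive TR-FRET in lysed CHO-M1 cells after 30 min compound exposure at 37C, with a small lithium addition to potentiate weak responses. Hill-equation AC50 from ratio and donor-channel data.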
NPSR antagonist: antagonists of human neuropeptide S receptor cAMP signaling | hit rate 1% among 220,000 | CHO-NPSR cells, cAMP TR-FRET, antagonist mode | AID 1461 | Potency, µM (series often up to 38.3 µM), for the others: at the highest dose activity change, negative = inhibition, actives largely listed as inhibitors | Q6W5P4; also: potency is read from the fitted curve at half-maximal effect; % is scaled to controls: 0 for no effect and ±100 for the full control effect; nearly all actives have a fitted effect of over 50% in size
Target sequence (Q6W5P4 whole entry, looked up): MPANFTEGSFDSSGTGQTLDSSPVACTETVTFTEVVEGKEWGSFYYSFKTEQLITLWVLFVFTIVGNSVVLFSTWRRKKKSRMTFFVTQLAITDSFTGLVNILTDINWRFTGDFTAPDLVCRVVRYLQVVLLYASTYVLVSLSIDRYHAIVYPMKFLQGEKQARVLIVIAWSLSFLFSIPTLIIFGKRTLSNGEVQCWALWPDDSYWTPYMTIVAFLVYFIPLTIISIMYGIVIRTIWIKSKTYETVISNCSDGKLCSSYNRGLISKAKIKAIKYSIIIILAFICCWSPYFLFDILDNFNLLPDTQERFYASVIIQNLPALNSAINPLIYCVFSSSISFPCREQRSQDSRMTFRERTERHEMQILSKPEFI
PNC assembly inh: blocks assembly of the perinucleolar compartment. PC3M PTB-GFP, PNC prevalence imaging, 16 h; stronger effect = lower value. activity change (PNC), negative = inhibition, % at 10 µM. hit rate 3.1% among 140,000. AID 2417;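 active = readout at or below -70, meaning at least 70% loss of cells showing the perinucleolar compartment, a nuclear body marking cancer cells; inconclusive = readout between -30 and a set limit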;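 also: plate controls were DMSO wells for no effect and camptothecin positive control wells for full effect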
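Compounds are pinned in duplicate onto adhered PC3M cells stably expressing GFP-tagged PTB and incubated 16 h at 37 C. Cells are then fixed, nuclei stained with Hoechst, and PNC-positive cells counted.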
IMPase cell inh: membrane-permeable compound that blocks inositol monophosphatase | P97697 | inhibition (IP1 accumulation), % at 46.1 µM | CHO-M1 cells, IP1 accumulation, HTRF TR-FRET ratio | AID 901 | 120,000 tested, under 10 active; active = well fitted curve in the direction sought with a large enough effect in the signal ratio, not every such curve was filed as active; inconclusive = small, poorly fitted or top-dose-only effect, or a change in a side signal; inactive = no such curve, though single readings can be large or run the other way; the % refers to the signal ratio;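 also: cells stimulated with carbachol in lithium chloride buffer; plate controls were DMSO basal wells for no effect and reference inhibitor wells for full effect; higher means more IMPase inhibition seen as more IP1 and lower FRET ratio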
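Measured: the HTRF emission ratio (665/620 nm) plus the 620 nm donor channel, each fitted to the Hill equation to give AC50. Cells were CHO-M1 given compounds up to 46 uM and a 30 min carbachol stimulation at 37C.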
HTT ATP protect: protects HTT-Q103 PC12 cells, measured by ATP; PC12 HTT-Q103 induced, cytoprotection, ATP luminescence, 40 h; Potency, µM (top dose mostly 56.4 µM), inactives show cytoprotection (ATP increase), most hits filed as activators; hit rate 0.14% among 230,000; also: potency is read from the fitted curve at half-maximal effect; % of control where 0% means no effect; nearly all actives have a fitted effect of over 45% in size
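Rat PC12, Q103 Htt exon1-GFP fusion, ecdysone promoter; tebufenozide inducer 100 nM final; compound titration; qHTS, 1500 cells/well; ATPlite luminescent read.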
* marks the source's active call; other numbers are inactive results; ! = not active in a repeat; [ ] = dose if it differs, or a comment. Unless noted, calls follow the shape of the dose curve; as a rule, active = well fitted curve in the direction sought with a large enough effect; inconclusive = small, poorly fitted or top-dose-only effect, or another doubt; inactive = no such curve, though single readings can be large; an effect the other way counts as inactive or inconclusive.

What do the screens show for `COc1ccc(C(=O)N/N=C/c2cccc3cccnc23)cc1`?
HTT aggregate: inconclusive; IMPase Li inh: 7%[38.3 µM]; NPSR antagonist: -14%[46.1 µM]; PNC assembly inh: 9; IMPase cell inh: 10; HTT ATP protect: -89%

How did CCc1ccc(OCc2ccccc2C(=O)Nc2ccc3nc(C)cc(N)c3c2)cc1 do in these assays?
IMPase Li inh: 16%; HTT ATP protect: -350%

What do the screens show for `Fc1ccc(/C=N/n2cnn(Cc3ccccc3Cl)c2=S)cc1`?
HTT aggregate: -3%; IMPase Li inh: -4%; NPSR antagonist: -34%; HTT ATP protect: 41%[10 µM]

Results for CCOC(=O)c1nc2sc3c(c2c(=O)[nH]1)CCCC3 ?
HTT aggregate: 8%; IMPase Li inh: -3%[38.3 µM]; NPSR antagonist: -8%[46.1 µM]; PNC assembly inh: -86*; IMPase cell inh: -4; HTT ATP protect: 2%

How did COc1cccc(/C=N\NC(=O)C2C(=O)NCC2c2ccccc2)c1O (stereo not drawn) do in these assays?
HTT aggregate: 11µM*; IMPase Li inh: -8%[38.3 µM]; NPSR antagonist: -2%[46.1 µM]; PNC assembly inh: 0; IMPase cell inh: 4; HTT ATP protect: -48%

What do the screens show for `O=C1Nc2ccc([N+](=O)[O-])cc2OC1CCN1CCN(Cc2ccc3c(c2)OCO3)CC1` (stereo not drawn)?
HTT aggregate: 2%; IMPase Li inh: 4%; NPSR antagonist: -22%; HTT ATP protect: -50%

How did CC[N+](CC)(CCO)CCCN1C(=O)C2CC=C(Cl)CC2C1=O (stereo not drawn) do in these assays?
HTT aggregate: 15%; IMPase Li inh: 13%[38.3 µM]; NPSR antagonist: -9%[46.1 µM]; PNC assembly inh: -81*; IMPase cell inh: -2; HTT ATP protect: -24%

How did C/C(=N\NC(=O)c1cc(-c2cccs2)nc2ccccc12)c1ccccn1 do in these assays?
HTT aggregate: 0.89µM*; IMPase Li inh: 6%; NPSR antagonist: -32%; HTT ATP protect: -131%

How did CCCCNC(=S)Nc1ccc([N+](=O)[O-])cc1 do in these assays?
HTT aggregate: inconclusive; IMPase Li inh: 9%; NPSR antagonist: -11%; PNC assembly inh: inconclusive; HTT ATP protect: 13%[10 µM]

What do the screens show for `COc1cc(C(CCN2CCOCC2)c2c(OC)cc(OC)c3ccc(=O)oc23)cc(OC)c1OC` (stereo not drawn)?
IMPase Li inh: 13%; HTT ATP protect: -61%

Results for Cc1ccc(-c2nc(Nc3ccc(N4CCOCC4)cc3)c3ccccc3n2)cc1 ?
HTT aggregate: -9%[9.22 µM]; NPSR antagonist: 13µM*; HTT ATP protect: 9%[10 µM]

Results for Cc1ccc(-c2nnc(Nc3ccc(O)cc3)c3ccccc23)cc1S(=O)(=O)N1CCCCC1 ?
IMPase cell inh: -4

What do the screens show for `O=C(c1cc(COc2ccc(F)cc2Cl)on1)N1CCCC(OCc2cccnc2)C1` (stereo not drawn)?
HTT aggregate: inconclusive; NPSR antagonist: 14%; HTT ATP protect: -10%

What do the screens show for `Oc1ccc(Cn2c(-c3ccc(O)cc3)nc3ccccc32)cc1`?
IMPase Li inh: -28%; HTT ATP protect: 0%[10 µM]

What do the screens show for `COc1cccc(CNc2ncc(Br)cc2Br)c1O`?
HTT aggregate: -9%; IMPase Li inh: 4%[38.3 µM]; NPSR antagonist: 10µM*; PNC assembly inh: 44; IMPase cell inh: 2; HTT ATP protect: -23%

Results for COC(=O)c1sccc1NC(=O)C1CC=CCC1C(=O)O (stereo not drawn) ?
HTT aggregate: 3%; IMPase Li inh: 10µM*; NPSR antagonist: inconclusive; PNC assembly inh: inconclusive; IMPase cell inh: inconclusive; HTT ATP protect: 6%

Results for COc1cc(OC)nc(NC(=O)CS(=O)(=O)c2ccccc2)n1 ?
HTT aggregate: 15%; IMPase Li inh: 8%; NPSR antagonist: 14%; PNC assembly inh: -119*; IMPase cell inh: 13; HTT ATP protect: -8%[0.074 µM]

Results for CCCC[C@@H]1C[C@H]1C(NC(=O)c1cccnc1)c1ccc(-c2ccccc2)cc1 (stereo partly drawn) ?
IMPase Li inh: 2%; HTT ATP protect: -71%
